Screening results: PubChem BioAssay, National Center for Advancing Translational Sciences (NCATS)
RORgamma inh = blocks mouse ROR gamma transcriptional activity; AID 2551; P51450; Potency, µM (titrated, usually from 53.6 µM), most hits filed as inhibitors; 310,000 tested, 5.4% active; Drosophila S2 Gal4-RORgamma UAS-luciferase reporter, 20 h; further: nearly all actives have a fitted effect of over 60% in size
Target sequence (P51450 whole entry, looked up, the tested form may be a part): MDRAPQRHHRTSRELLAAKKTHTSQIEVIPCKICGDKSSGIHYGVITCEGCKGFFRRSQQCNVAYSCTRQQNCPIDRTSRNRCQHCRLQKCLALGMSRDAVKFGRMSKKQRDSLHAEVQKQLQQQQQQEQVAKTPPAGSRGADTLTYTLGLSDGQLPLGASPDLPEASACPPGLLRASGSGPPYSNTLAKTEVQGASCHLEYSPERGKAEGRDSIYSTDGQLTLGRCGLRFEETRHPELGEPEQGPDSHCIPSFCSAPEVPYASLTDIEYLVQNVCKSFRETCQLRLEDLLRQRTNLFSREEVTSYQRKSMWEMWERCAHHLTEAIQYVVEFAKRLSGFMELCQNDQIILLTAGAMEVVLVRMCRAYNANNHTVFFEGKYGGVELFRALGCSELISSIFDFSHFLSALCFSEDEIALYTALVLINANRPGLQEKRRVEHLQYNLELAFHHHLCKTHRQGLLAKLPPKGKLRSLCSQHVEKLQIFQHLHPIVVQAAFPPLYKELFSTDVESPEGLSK
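Luminescence from a UAS-regulated Photinus luciferase reporter in stably transfected Drosophila Schneider cells is measured; decreased signal marks ROR gamma inhibition. Fusion expression is induced by 700 uM copper sulfate for 20 hr.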
SW480 rerep = induces DNA re-replication in SW480 colon adenocarcinoma cells. SW480 DNA re-replication, Hoechst DNA content imaging, 48 h. AID 624297. 340,000 tested, 1.8% active. Potency, µM (highest dose often 46.1 µM), hits mostly activators; further: nearly all actives have a fitted effect of over 55% in size
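SW480 cells exposed to compounds for 48 hr at 37 C, 5% CO2, then Hoechst-stained 40 min. Nuclear DNA content imaged by fluorescence scanning (405 nm excitation, 500-530 nm emission); re-replication scored as increased high-intensity nuclei.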
Giardia kill = kills Giardia lamblia. Giardia lamblia trophozoite viability. activity change, % at 7.66 µM, hits read low. 340,000 tested, 0.15% active. AID 540267; in the data active means activity change below about -80%; inconclusive means between about -30% and that limit;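 further: parasites exposed to compound for two days anaerobically before the ATP read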
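Killing of trophozoites was scored by loss of ATP luminescence after a 48 hrs anaerobic exposure to compounds at 37 deg C, using 100 cells per well.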
Chronic BCR inh = chronic active BCR signaling inhibition. ABC-DLBCL IkBa-CBG/CBR reporter, luminescence ratio, 4 h. 340,000 tested, 0.05% active. Potency, µM (doses to about 46.1 µM), most hits filed as inhibitors. AID 493014; active means well fitted inhibition curve with a large enough effect in the signal ratio, with a control signal flat, not every such curve was filed as active; inconclusive means small, poorly fitted or top-dose-only effect, or effect the other way, or a change in a side signal; the % refers to the signal ratio
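TMD8 human ABC-DLBCL cells with doxycycline-inducible IκBα–green luciferase fusion and unfused red luciferase, in 0.5% FBS medium; compounds up to 46 uM, 4 h at 37C. Green/red luminescence ratio, filter-overlap corrected, fitted to concentration-response curves.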
MCF10A rereplic = induces DNA re-replication in MCF 10a normal breast cells. Potency, µM (titrated, usually from 46.1 µM), hits mostly activators. AID 624296. MCF 10A DNA re-replication, Hoechst nuclear intensity, 48 h. 350,000 tested, 2.9% active; further: nearly all actives have a fitted effect of over 50% in size
Gal4-VP16 FLuc = inhibits Gal4-VP16 luciferase reporter, ROR gamma counter-screen; Potency, µM (titrated, usually from 53.6 µM), hits mostly inhibitors; Drosophila S2 Gal4-VP16 UAS-luciferase, luminescence, 20 h; AID 2546; 310,000 tested, 3.5% active;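 further: Gal4-VP16 expression switched on by copper sulfate through the metallothionein promoter; nearly all actives have a fitted effect of over 50% in size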
Hits are given with their value; [ ] = another dose, or the depositor's remark. In the library only some 8.3% were active in any assay of this set; here they are far more common. Unless noted, the call rests on the fitted dose curve; in most records, active means well fitted curve in the direction sought with a large enough effect; inconclusive means small, poorly fitted or top-dose-only effect, or another doubt; inactive means no such curve, though single readings can be large; an effect the other way counts as inactive or inconclusive.

`COc1ccc(-n2cc(-c3ccccc3)c3c(NC4CCCCC4)ncnc32)cc1` gave Chronic BCR inh inactive.
O=C(Cn1cnc2sc(-c3ccccc3)cc2c1=O)NCc1ccccc1 was read as RORgamma inh inactive, SW480 rerep 16.4µM, Giardia kill inactive, Chronic BCR inh inconclusive, MCF10A rereplic 4.61µM and Gal4-VP16 FLuc inactive.
For COCCn1c(=S)[nH]c2cc(C(=O)N3CCN(Cc4ccc5c(c4)OCO5)CC3)ccc2c1=O the results were RORgamma inh inactive, SW480 rerep inconclusive, Giardia kill inactive, Chronic BCR inh inactive, MCF10A rereplic inconclusive and Gal4-VP16 FLuc inactive.
`COc1ccccc1OCC(=O)N/N=C1\CCCCc2ccccc21` gave RORgamma inh inactive, SW480 rerep inactive, Giardia kill inactive, Chronic BCR inh inconclusive, MCF10A rereplic inactive and Gal4-VP16 FLuc inactive.
Screening Cc1ccc(-c2nnc(N3CCOCC3)c3ccccc23)cc1S(=O)(=O)N(C)C returned RORgamma inh inconclusive, SW480 rerep inactive, Giardia kill inactive, Chronic BCR inh inactive, MCF10A rereplic inactive and Gal4-VP16 FLuc inactive.
CCOC(=O)C1CCCN(S(=O)(=O)c2ccc(OC)c3ccccc23)C1 (centres undefined) was read as RORgamma inh inactive, SW480 rerep inactive, Giardia kill inactive, Chronic BCR inh inconclusive, MCF10A rereplic inactive and Gal4-VP16 FLuc inactive.
Screening CC1CCC/C(=N/NC(=O)c2ccccc2-n2cccc2)C1 (centres undefined) returned RORgamma inh inactive, SW480 rerep inactive, Giardia kill inactive, Chronic BCR inh inactive, MCF10A rereplic inactive and Gal4-VP16 FLuc inactive.
CC(=O)Oc1cc2cccc(OC(C)=O)c(=O)c2c(OC(C)=O)c1OC(C)=O was read as RORgamma inh inactive, SW480 rerep inactive, Giardia kill inactive, Chronic BCR inh inactive, MCF10A rereplic inactive and Gal4-VP16 FLuc inactive.
`COc1ccccc1/C=N/Nc1cc(C)nc2ccc(C)cc12` gave RORgamma inh inactive[1.91 µM], SW480 rerep inactive, Giardia kill inactive, Chronic BCR inh inactive, MCF10A rereplic inactive and Gal4-VP16 FLuc inactive.
O=C(Cc1c(Cl)cccc1Cl)Nc1ccncc1Cl was read as RORgamma inh inactive, SW480 rerep inactive, Giardia kill inactive, Chronic BCR inh inactive, MCF10A rereplic inactive and Gal4-VP16 FLuc inactive.
Screening CCN1CCN(c2ccc(S(=O)(=O)N3CCCCC3)cc2NC(=O)/C=C/c2cc(OC)ccc2OC)CC1 returned RORgamma inh inconclusive, SW480 rerep inactive, Giardia kill inactive, Chronic BCR inh inactive, MCF10A rereplic 21µM and Gal4-VP16 FLuc inconclusive.
O=C(NCc1cccnc1)c1ccccc1NS(=O)(=O)c1ccc(Br)cc1 was read as SW480 rerep inactive, Giardia kill inactive, Chronic BCR inh inactive and MCF10A rereplic inactive.
For CN(C)c1cccc(C(=O)OCc2cc(=O)oc3cc(O)ccc23)c1 the results were RORgamma inh 8.9µM, SW480 rerep inconclusive, Giardia kill inactive, Chronic BCR inh inactive, MCF10A rereplic inconclusive and Gal4-VP16 FLuc inconclusive.
Screening CCOC(=O)c1c(NC(=O)CSc2nnc(-c3cccnc3)o2)sc(C(C)=O)c1C returned RORgamma inh 10µM, SW480 rerep inactive, Giardia kill inactive, Chronic BCR inh inactive, MCF10A rereplic inactive and Gal4-VP16 FLuc inconclusive.
CC(=NO)c1ccc2c(c1)Cc1cc([N+](=O)[O-])ccc1-2 was read as SW480 rerep inactive, Giardia kill inconclusive and MCF10A rereplic inactive.
For COc1cc(-c2nnc(CSc3nnc(Nc4ccc(C(C)C)cc4)s3)o2)cc(OC)c1OC the results were RORgamma inh inactive, SW480 rerep inactive, Giardia kill inactive, Chronic BCR inh inactive, MCF10A rereplic 15µM and Gal4-VP16 FLuc inactive.
For O=C(Nc1ccccc1N1CCN(C(=O)c2ccc(Cl)cc2)CC1)c1cc2ccccc2o1 the results were RORgamma inh inactive, SW480 rerep inconclusive, Giardia kill inactive, Chronic BCR inh inactive, MCF10A rereplic inactive and Gal4-VP16 FLuc inactive.
Screening Cn1cccc1/C=N/NC(=O)c1sc2cc(Cl)ccc2c1Cl returned RORgamma inh 0.71µM, Chronic BCR inh inactive and Gal4-VP16 FLuc 0.56µM.
For COc1ccc(S(=O)(=O)N2CCCCC2)cc1NC(=O)CN(C)C1CCCCC1 the results were RORgamma inh inactive, SW480 rerep inactive, Giardia kill inactive, Chronic BCR inh inactive, MCF10A rereplic inactive and Gal4-VP16 FLuc inactive.
For CC(C)c1ccc(NC(=O)CSC2=Nc3ccccc3C3=NC(CCC(=O)NCc4ccco4)C(=O)N23)cc1 (centres undefined) the results were Chronic BCR inh inactive.
`Cc1ccc(C(=O)Nc2cc3ccccc3oc2=O)cc1` gave RORgamma inh 1.58µM, SW480 rerep 2.91µM, Giardia kill inconclusive, Chronic BCR inh inconclusive, MCF10A rereplic 18.4µM and Gal4-VP16 FLuc inconclusive.
`CN(CC(=O)Nc1ccccc1Br)CC(=O)Nc1ccccc1C(F)(F)F` gave RORgamma inh inactive, SW480 rerep inactive, Giardia kill inactive, Chronic BCR inh inactive, MCF10A rereplic inactive and Gal4-VP16 FLuc inactive.
For Cc1c(N/N=C(\C#N)C(=O)c2ccc(Cl)cc2)c(=O)n(-c2ccccc2)n1C the results were RORgamma inh 7.08µM, SW480 rerep 9.2µM, Giardia kill inactive, Chronic BCR inh inconclusive, MCF10A rereplic 2.91µM and Gal4-VP16 FLuc 3.55µM.
`Cc1nc2cc(NC(=O)Nc3ccccc3Cl)ccc2n1C` gave RORgamma inh 5µM, SW480 rerep inactive, Giardia kill inconclusive, Chronic BCR inh inconclusive, MCF10A rereplic inactive and Gal4-VP16 FLuc 11µM.
Screening C[C@H]1CN([C@@H](C)CO)C(=O)c2cccc(NC(=O)C3CC3)c2O[C@H]1CN(C)S(=O)(=O)c1cccs1 returned SW480 rerep inactive, Giardia kill inactive, Chronic BCR inh inactive and MCF10A rereplic inactive.
`Cc1cccc(N2CCN(C(=O)c3cccc(N4CCCC4=O)c3)C(C)C2)c1` (centres undefined) gave RORgamma inh inactive, SW480 rerep inconclusive, Giardia kill inactive, Chronic BCR inh inconclusive, MCF10A rereplic 1.46µM and Gal4-VP16 FLuc inactive.
Screening CCN1CCCC(OC(=O)c2cc(-c3ccccc3Cl)nc3ccccc23)C1 (centres undefined) returned RORgamma inh inactive, SW480 rerep inactive, Giardia kill inactive, Chronic BCR inh inactive, MCF10A rereplic inactive and Gal4-VP16 FLuc inactive.
`NNC(=O)c1cc(-c2ccc(N)cc2)nc2ccc(Br)cc12` gave RORgamma inh 10µM, SW480 rerep inactive, Giardia kill inactive, Chronic BCR inh inactive, MCF10A rereplic inactive and Gal4-VP16 FLuc inconclusive.
`Cc1ccc(CNC(=O)Cc2ccc(-n3c(=O)[nH]c4ccsc4c3=O)cc2)cc1` gave RORgamma inh inactive, SW480 rerep 6.5µM, Giardia kill inactive, Chronic BCR inh inconclusive, MCF10A rereplic 2.1µM and Gal4-VP16 FLuc inactive.
CCNC(=S)Nc1ccc(OCc2nc3ccccc3s2)cc1 was read as RORgamma inh 13µM, SW480 rerep inactive[9.22 µM], Giardia kill inactive, Chronic BCR inh inactive, MCF10A rereplic inactive and Gal4-VP16 FLuc 16µM.
